Compounds with a hit are over-represented: about 2.9% of the library has one in this group of screens.
esBAF inh: Bmi1 luciferase reporter increase in mESCs, primary screen, esBAF inhibitor project, mouse ES cells, Bmi1 luciferase knock-in, single point; 24 h; 100% = twice the neutral-well signal; reporter increase, % at 12.5 µM; hit rate 2% among 350,000; AID 602393, 2012; in the data active = activation above about 40%; inconclusive = no clear call, values can overlap the other calls;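 note: 0% = median of the plate's neutral control wells and 100% = double that signal; a rise in the Bmi1 reporter signal indicates esBAF inhibition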
PvdQ inh: P. aeruginosa PvdQ acylase inhibitors, primary screen, biochemical, fluorescence, plate reader and imaging, single point; PvdQ acylase [Pseudomonas aeruginosa LESB58]; purified PvdQ acylase; inhibition, % at 10 µM; hit rate 0.063% among 340,000; AID 488965, 2010; in the data active = inhibition above about 30%, passing the limit was not always enough; inconclusive = no clear call, values can overlap the other calls;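 note: 0% = vehicle neutral wells and 100% = reference inhibitor wells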
Vif imaging: HIV Vif self-association inhibitors, primary screen, imaging, HEK293T, single point; HEK293T cells, Vif self-association by quenched fluorescence, 24 h; hit rate 0.35% among 340,000; inhibition, % at 7.49 µM; in the data active = inhibition above about 50%, passing the limit was not always enough; inconclusive = no clear call, values can overlap the other calls; inactive = below about 31%
MITF act: activators of MITF-driven TRPM1 promoter reporter, primary screen, cell-based, SK-MEL-5, luciferase, single point; SK-MEL-5 TRPM1-promoter luciferase, 24 h; % of positive control, neutral wells = 0; activation, % at 12.5 µM; hit rate 0.75% among 300,000; AID 588334, 2011;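 active = mean activation of at least 80% with every replicate also reaching 80%; inconclusive = mean reaches 80% but some replicate falls short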;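 note: 0% = neutral control wells and 100% = parthenolide positive control wells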
Glyco luc inh: increase of ERlucT glycosylation luciferase signal, primary screen, N-linked glycosylation inhibitor project, D54 ERlucT cells, luminescence, set 2 | D54 ERlucT glycosylation luciferase reporter, 24 h; percent of 100 nM tunicamycin response | reporter increase, % at 12.5 µM | hit rate 0.23% among 360,000 | AID 588692, 2011;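 active = mean luciferase reporter signal, scaled so untreated is 0 and the glycosylation-blocking control 100, at or above a set limit in every replicate; inconclusive = mean reaches the limit but not every replicate does; inactive = mean below the limit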;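 note: luciferase carries N-glycosylation sites so blocking glycosylation raises the light; 0% = median of neutral control wells and 100% = median of 100 nM tunicamycin wells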
Wnt bcat act: Wnt/beta-catenin pathway activators, primary screen, cell-based, plate reader, single point. Wnt/beta-catenin reporter cell assay, activator. activation, % at 9.35 µM. hit rate 1.2% among 300,000; in the data active = activation above about 30%, passing the limit was not always enough; inconclusive = no clear call, values can overlap the other calls;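 note: 0% = neutral control wells and 100% = positive control wells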
* marks the source's active call; other numbers are inactive results; u = inconclusive; x = no result shown.

SMILES	esBAF inh	PvdQ inh	Vif imaging	MITF act	Glyco luc inh	Wnt bcat act
CC(NC(=O)c1cc(COc2ccccc2)on1)c1nccs1 (stereo unspecified)	64*	-3	-9	97*	-8	29
O=C(c1ccc([N+](=O)[O-])cc1[N+](=O)[O-])N1CCc2ccccc21	5	-17	-5	x	4	1
Oc1ccccc1/C=N/N1CCCCC1	x	4	8	38	1	5
O=C(Nc1ccc(N2CCCC2)cc1)c1cccc(F)c1	3	-13	-9	73	-1	22
CCn1c(C)nc2cc(C(=O)N/N=C/c3ccccc3)ccc21	43*	14	5	45	-5	-1
O=C(c1ccccc1)N1C[C@@H]2[C@H](c3ccccc31)[C@@H](CO)N2S(=O)(=O)c1ccccc1	-6	x	x	x	x	x
CN1/C(=C\C(=O)c2cccc([N+](=O)[O-])c2)Sc2ccccc21	75*	-20	8	19	-6	21
O=C(C[C@@H]1C[C@H]2c3cc(NC(=O)CC4CC4)ccc3O[C@H]2[C@H](CO)O1)NCC(F)(F)F	-4	x	x	x	x	x
CNC[C@H]1Oc2ccc(NC(=O)NC(C)C)cc2C(=O)N([C@@H](C)CO)C[C@H]1C	1	x	x	x	x	x
CCNC(=S)Nc1sc2c(c1C#N)CCC(C)C2 (stereo unspecified)	-1	11	4	x	0	12
CCN1C(=O)/C(=C2\C=Cc3ccccc3N2CC)SC1=S	4	3	-6	-3	-4	x
O=C(Nc1ccc(Cl)c(Cl)c1)N1CC=CCC1	100*	-20	-8	76	0	x
O=C(Nc1ccc(Cl)cc1)Nc1cccnc1	34	4	7	7	-1	-1
O=C(CN1CCOCC1)NCC[C@@H]1CC[C@@H](NC(=O)Nc2ccc(Cl)cc2)[C@H](CO)O1	-1	x	x	x	x	x
O=C(C[C@@H]1CC[C@@H]2[C@H](COC[C@@H](O)CN2C(=O)c2ccccc2)O1)N1CCOCC1	-1	x	x	x	x	x
Oc1ccc(/C=N/Nc2nccnc2Cl)cc1	-4	-2	1	-4	0	47*
C[C@@H]1CN([C@H](C)CO)C(=O)c2cc(-c3cccnc3)cnc2O[C@@H]1CN(C)C(=O)C1CCCCC1	-5	x	x	x	x	x
O=C(c1ccccc1)c1cc2cc(Cl)ccc2[nH]1	34	-9	-7	62	-2	18
O=C(Nc1ncccc1O)c1ccc(Oc2ccccc2)cc1	-1	-12	10	47	-1	37*
O=C(/C=C(\c1ccccc1)n1cncn1)c1ccccc1	x	11	0	-4	5	-2
O=c1[nH]c(=O)c2nc3c4ccccc4c4ccccc4c3nc2[nH]1	22	7	16	-13	96*	-4
COc1ccc2nc(N3CCCCC3)c(C#N)cc2c1	u	7	1	x	4	44*
Cc1ccccc1-c1ccc(C(=O)Nc2cccc(F)c2)o1	45*	1	0	53	3	27
O=C(Nc1ccc(Cl)cn1)Nc1ccccc1F	35	-17	-5	x	2	39*
COc1cc(-c2noc(-c3cccc(Cl)c3)n2)cc(OC)c1OC	3	-7	4	x	3	-4
SMILES	esBAF inh	PvdQ inh	Vif imaging	MITF act	Glyco luc inh	Wnt bcat act
Cc1ccc2c(c1)sc[n+]2Cc1ccccc1	54*	2	1	69	-4	28
Cc1ccc(S(=O)(=O)CCc2nnc(NC(=O)c3cccs3)s2)cc1	x	-5	-1	3	2	x
C[C@@H]1CN([C@@H](C)CO)C(=O)c2cc(NC(=O)Cc3ccccc3)ccc2O[C@@H]1CN(C)Cc1ccc(Cl)c(Cl)c1	5	x	x	x	x	x
O=C(Nc1ccc2nc(-c3ccccc3)[nH]c2c1)c1ccco1	54*	-10	-2	x	4	54*
CCc1ccc(CNCCNC(=O)c2ccco2)cc1	36	-6	15	-7	-1	42*
COC(=O)C[C@@H]1C[C@H]2c3cc(NC(=O)Nc4ccccc4)ccc3O[C@H]2[C@@H](CO)O1	4	x	x	x	x	x
COc1ccc(C(=O)c2ccccc2)cc1	x	8	-4	13	-1	0
COc1ccc(-c2cn3ccccc3n2)cc1[N+](=O)[O-]	x	15	x	75	0	x
O/C(=C\c1ccc2ccccc2n1)c1ccc(O)cc1O	-30	-5	-5	20	-15	43*
COc1ccc(S(=O)(=O)N(C)C[C@@H]2Oc3ccc(NC(=O)CCN4CCOCC4)cc3CC(=O)N([C@H](C)CO)C[C@H]2C)cc1	-1	x	x	x	x	x
COc1ccc(-n2c(C)cc(C(=O)NC3CCCCC3)c2C)cc1	54*	-8	-4	43	5	18
CCCC(=O)Nc1ccc(-c2nc3ncccc3o2)cc1	37	-4	6	x	-4	37*
Cc1ccc(NC(=O)CC2SC(=NCC3CCCO3)NC2=O)cc1Cl (stereo unspecified)	-3	-2	87*	-5	-1	x
Cn1cnc([N+](=O)[O-])c1Oc1ccc2ccccc2c1	x	1	-19	-11	47*	x
CC(C)c1ccc(OCc2nc(-c3ccccn3)no2)c(Br)c1	25	6	x	79	-9	76*
CCN(CC)CCn1c(SCC(=O)NCc2ccco2)nc2c(sc3ccccc32)c1=O	2	-14	-6	x	1	47*
COCCNC(=O)C[C@H]1C=C[C@H](NS(=O)(=O)c2ccc(C)cc2)[C@H](CO)O1	-3	x	x	x	x	x
COC(=O)c1ccc(OS(=O)(=O)N(C)C)cc1	49*	2	-9	46	-2	10
Cc1ccccc1Nc1nc(N)nc(COC(=O)c2cccn2C)n1	48*	-25	-7	x	0	66*
CCOC(=O)c1c(C)[nH]c2cc(Br)c(O)cc12	54*	-9	-17	x	1	48*
O=C(Nc1ccc(F)cc1)c1ccc2c(=O)n3c(nc2c1)CCCCC3	57*	-13	-6	68	-3	17
Fc1ccccc1-c1nc(-c2ccc(-c3nn[nH]n3)cc2)no1	34	-3	6	47	4	39*
COc1ccc(S(=O)(=O)N(C)C[C@H]2Oc3c(NS(=O)(=O)c4cccs4)cccc3C(=O)N([C@@H](C)CO)C[C@H]2C)cc1	-5	x	x	x	x	x
COc1ccc(/C(C#N)=C/c2ccccn2)cc1	32	53*	-3	79	-3	33*
Nc1ccc2c(c1)C(=O)c1ccccc1-2	15	-10	-3	x	2	32*

High-throughput results: PubChem, Broad Institute
